Results on eight molecules are retold here after ChEMBL document CHEMBL3988442, “University of Dundee, Small-Polar-MMV Screening Library” (2021).

The structures appear in SMILES notation. For some of these results: Results with a measured potency or affinity are listed apart.

What all share (parameters): scale not given: direction of the effect not stated beside the values
Test [1] concerns the target Protein translocase subunit SecA (Escherichia coli (strain K12)) (UniProt P10408). The test can be described thus: Assay to Identify E. coli SecA ATPase Inhibitors. The test is classed as functional. The settings on record: 30 µM.
Test [2] concerns the target T1, Ubiquitin-activating enzyme e1, putative (Leishmania donovani (strain BPK282A1)) (UniProt E9BSI1).
T1 sequence (whole entry): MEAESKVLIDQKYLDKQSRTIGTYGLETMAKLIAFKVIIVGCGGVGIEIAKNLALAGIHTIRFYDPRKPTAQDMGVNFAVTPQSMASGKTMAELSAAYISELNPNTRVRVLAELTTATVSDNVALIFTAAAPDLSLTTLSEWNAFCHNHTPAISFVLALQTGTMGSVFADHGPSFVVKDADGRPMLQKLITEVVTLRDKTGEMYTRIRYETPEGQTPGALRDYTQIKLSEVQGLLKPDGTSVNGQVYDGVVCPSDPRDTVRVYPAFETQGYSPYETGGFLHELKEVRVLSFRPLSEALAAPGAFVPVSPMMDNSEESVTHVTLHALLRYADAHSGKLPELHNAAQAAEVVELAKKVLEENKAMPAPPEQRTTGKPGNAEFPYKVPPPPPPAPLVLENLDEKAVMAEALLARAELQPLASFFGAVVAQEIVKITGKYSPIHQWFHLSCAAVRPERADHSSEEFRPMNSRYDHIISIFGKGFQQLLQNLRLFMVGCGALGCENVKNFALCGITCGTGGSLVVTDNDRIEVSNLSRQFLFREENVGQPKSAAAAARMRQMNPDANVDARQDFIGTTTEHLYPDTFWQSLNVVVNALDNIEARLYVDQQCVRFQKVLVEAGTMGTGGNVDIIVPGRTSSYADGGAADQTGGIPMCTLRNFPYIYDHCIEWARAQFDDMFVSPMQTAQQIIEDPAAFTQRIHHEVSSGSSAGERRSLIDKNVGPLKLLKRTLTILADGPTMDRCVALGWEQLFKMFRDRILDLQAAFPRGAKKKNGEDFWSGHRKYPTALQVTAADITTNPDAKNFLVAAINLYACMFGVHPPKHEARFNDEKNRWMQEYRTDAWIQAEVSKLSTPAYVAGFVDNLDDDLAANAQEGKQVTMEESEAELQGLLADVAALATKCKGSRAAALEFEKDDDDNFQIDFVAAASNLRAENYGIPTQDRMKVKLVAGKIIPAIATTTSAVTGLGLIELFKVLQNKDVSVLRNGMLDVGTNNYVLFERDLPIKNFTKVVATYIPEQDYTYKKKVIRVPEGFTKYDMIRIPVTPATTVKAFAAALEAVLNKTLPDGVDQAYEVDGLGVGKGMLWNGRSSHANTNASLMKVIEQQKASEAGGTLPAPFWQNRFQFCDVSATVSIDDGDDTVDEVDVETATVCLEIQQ
The test can be described thus: Leishmania donovani Ubiquitin Activating Enzyme (LdE1). The settings on record: 30 µM. The test is classed as functional.

Test [3] has as its target AMP-activated protein kinase, AMPK (Homo sapiens) (UniProt P54646+O43741+P54619+Q9UGJ0+Q9Y478+Q13131+Q9UGI9). The test can be described thus: AMP-dependent Kinase enzyme assay. An in vitro enzyme assay that detects ADP turnover that is directly proportional to AMPK activity. This uses naive AMPK that is activated during the assay with MK-8722. The test is classed as functional. Particulars: 30 µM.

Test [4] has as its target Sialic acid-binding Ig-like lectin 9 (Homo sapiens) (UniProt Q9Y336). The test can be described thus: Hs-Siglec9 ALPHAscreen SOP 20170721. Particulars: 10 µM.
The next test has as its system Trypanosoma cruzi. The test can be described thus: Trypanosoma cruzi phosphomannomutase and mannose-1-phosphate guanylyltransferase assay. The test is classed as functional. The settings on record: 10 µM.
The target of test [5] is T2, Arginase-2, mitochondrial (Homo sapiens) (UniProt P78540).
T2 sequence (whole entry): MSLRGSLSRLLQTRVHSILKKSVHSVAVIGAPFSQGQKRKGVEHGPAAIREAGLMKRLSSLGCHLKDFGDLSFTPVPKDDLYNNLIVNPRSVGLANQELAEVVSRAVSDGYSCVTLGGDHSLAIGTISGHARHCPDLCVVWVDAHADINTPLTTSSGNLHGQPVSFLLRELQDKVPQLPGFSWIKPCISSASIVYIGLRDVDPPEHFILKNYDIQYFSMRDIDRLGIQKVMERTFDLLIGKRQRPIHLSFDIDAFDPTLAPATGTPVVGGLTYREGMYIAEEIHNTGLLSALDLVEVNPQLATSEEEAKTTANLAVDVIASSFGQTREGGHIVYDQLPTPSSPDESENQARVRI
The test can be described thus: in vitro enzyme assay to detect the production of urea directly proportional to the activity of Arginase II. Also: in the data most compounds retested in dose-response had high values. The test is classed as functional. Particulars: 33.3 µM.

The target of test [6] is T3, Proteasome subunit beta (Trypanosoma cruzi) (UniProt O96673).
T3 sequence (whole entry): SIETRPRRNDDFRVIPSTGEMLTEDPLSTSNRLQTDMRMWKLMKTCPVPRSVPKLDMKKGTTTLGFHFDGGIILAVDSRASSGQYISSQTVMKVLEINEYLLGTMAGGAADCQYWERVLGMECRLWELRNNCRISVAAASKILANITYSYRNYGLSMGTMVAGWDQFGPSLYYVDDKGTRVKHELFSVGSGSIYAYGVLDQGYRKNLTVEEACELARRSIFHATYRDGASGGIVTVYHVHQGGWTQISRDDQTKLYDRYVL
The test can be described thus: Trypanosoma cruzi proteasome chymotrypsin-like activity (TcProtChymo) assay. Also: in the data most compounds retested in dose-response had high values. The test is classed as functional. The settings on record: 9.37 µM.

The species named for the next test is Homo sapiens. The test can be described thus: To identify inhibition of the IFN signalling (Jak-Stat) pathway via expression of an eGFP reporter gene under the control of an IFN-stimulated response element (ISRE) containing MxA promoter. The test is classed as functional. Particulars: 30 µM.
In test [7] the target is T4, Tyrosyl-tRNA synthetase, putative (Trypanosoma cruzi (strain CL Brener)) (UniProt Q4DSP6).
T4 sequence (whole entry): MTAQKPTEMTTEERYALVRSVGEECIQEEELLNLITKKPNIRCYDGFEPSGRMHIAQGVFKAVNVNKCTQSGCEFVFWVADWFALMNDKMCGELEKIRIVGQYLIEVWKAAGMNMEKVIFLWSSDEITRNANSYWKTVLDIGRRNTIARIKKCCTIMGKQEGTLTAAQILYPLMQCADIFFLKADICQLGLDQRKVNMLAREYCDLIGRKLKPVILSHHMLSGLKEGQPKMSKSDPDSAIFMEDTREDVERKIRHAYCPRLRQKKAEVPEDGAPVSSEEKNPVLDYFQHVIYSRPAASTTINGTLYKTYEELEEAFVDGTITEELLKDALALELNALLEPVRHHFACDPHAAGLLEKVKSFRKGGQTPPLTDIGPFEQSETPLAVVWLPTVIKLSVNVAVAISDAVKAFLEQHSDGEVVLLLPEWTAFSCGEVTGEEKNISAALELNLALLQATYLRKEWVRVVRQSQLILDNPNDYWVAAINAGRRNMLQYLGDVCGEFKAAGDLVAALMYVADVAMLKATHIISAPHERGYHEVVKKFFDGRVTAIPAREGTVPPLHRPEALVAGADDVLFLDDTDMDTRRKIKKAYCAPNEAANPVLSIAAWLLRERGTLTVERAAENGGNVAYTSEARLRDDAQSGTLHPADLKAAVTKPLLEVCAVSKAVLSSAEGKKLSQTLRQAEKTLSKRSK
The test can be described thus: Trypanosoma cruzi tyrosyl tRNA synthetase (TcYRS) _High Tyrosine SOP. Also: in the data most compounds retested in dose-response had high values. The test is classed as functional. The settings on record: 30 µM.

Test [8] concerns the target T4, Tyrosyl-tRNA synthetase, putative (Trypanosoma cruzi (strain CL Brener)). The test can be described thus: Trypanosoma cruzi tyrosyl tRNA synthetase (TcYRS) SOP. The test is classed as functional. The settings on record: 30 µM.
Test [9] addresses Chromo domain-containing protein 1 (Saccharomyces cerevisiae (strain ATCC 204508 / S288c) (Baker's yeast)) (UniProt P32657). The test can be described thus: ScCHD-1 Enzyme Inhibition Assay. Also: in the data most compounds retested in dose-response had high values. The test is classed as functional. Particulars: 30 µM.

Chromo domain-containing protein 1 (Saccharomyces cerevisiae (strain ATCC 204508 / S288c) (Baker's yeast)), sequence (P32657 whole entry, the tested form may be a part): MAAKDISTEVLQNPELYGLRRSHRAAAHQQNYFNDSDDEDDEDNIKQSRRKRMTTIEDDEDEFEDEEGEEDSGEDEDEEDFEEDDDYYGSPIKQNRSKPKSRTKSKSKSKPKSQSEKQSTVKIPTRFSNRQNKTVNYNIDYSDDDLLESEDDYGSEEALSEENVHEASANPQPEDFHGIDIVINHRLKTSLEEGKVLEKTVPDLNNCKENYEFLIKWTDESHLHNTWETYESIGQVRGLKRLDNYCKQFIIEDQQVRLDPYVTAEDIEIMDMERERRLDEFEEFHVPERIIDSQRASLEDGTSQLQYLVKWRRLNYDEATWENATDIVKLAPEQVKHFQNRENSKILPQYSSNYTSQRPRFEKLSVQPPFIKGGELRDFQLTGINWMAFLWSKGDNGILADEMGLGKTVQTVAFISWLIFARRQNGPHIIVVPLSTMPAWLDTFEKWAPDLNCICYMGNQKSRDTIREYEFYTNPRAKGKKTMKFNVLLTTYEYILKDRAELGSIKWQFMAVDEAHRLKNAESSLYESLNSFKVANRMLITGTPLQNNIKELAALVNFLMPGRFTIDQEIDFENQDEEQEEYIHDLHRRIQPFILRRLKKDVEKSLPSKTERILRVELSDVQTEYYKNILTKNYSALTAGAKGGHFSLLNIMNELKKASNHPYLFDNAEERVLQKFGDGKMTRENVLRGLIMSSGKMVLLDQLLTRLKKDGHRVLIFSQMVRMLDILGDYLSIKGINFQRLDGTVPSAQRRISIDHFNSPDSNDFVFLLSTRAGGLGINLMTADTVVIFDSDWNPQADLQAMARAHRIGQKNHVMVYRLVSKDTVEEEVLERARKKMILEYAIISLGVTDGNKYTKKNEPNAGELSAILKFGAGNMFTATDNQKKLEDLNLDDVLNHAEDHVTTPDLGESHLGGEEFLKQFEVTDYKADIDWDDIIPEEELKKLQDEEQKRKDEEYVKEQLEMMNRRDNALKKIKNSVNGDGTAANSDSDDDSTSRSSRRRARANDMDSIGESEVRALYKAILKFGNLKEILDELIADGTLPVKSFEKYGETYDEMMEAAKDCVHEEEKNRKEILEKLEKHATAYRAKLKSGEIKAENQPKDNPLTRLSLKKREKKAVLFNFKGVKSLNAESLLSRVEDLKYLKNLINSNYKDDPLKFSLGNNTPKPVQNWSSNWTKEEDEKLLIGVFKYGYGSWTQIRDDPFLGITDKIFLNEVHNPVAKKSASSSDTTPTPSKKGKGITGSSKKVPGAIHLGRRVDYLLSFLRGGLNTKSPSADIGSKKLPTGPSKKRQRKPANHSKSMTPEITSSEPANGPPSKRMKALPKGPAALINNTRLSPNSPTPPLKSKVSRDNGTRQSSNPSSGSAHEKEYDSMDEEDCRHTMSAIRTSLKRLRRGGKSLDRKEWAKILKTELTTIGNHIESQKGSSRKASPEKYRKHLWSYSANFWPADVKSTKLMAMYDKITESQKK
Protein translocase subunit SecA (Escherichia coli (strain K12)), sequence (P10408 whole entry): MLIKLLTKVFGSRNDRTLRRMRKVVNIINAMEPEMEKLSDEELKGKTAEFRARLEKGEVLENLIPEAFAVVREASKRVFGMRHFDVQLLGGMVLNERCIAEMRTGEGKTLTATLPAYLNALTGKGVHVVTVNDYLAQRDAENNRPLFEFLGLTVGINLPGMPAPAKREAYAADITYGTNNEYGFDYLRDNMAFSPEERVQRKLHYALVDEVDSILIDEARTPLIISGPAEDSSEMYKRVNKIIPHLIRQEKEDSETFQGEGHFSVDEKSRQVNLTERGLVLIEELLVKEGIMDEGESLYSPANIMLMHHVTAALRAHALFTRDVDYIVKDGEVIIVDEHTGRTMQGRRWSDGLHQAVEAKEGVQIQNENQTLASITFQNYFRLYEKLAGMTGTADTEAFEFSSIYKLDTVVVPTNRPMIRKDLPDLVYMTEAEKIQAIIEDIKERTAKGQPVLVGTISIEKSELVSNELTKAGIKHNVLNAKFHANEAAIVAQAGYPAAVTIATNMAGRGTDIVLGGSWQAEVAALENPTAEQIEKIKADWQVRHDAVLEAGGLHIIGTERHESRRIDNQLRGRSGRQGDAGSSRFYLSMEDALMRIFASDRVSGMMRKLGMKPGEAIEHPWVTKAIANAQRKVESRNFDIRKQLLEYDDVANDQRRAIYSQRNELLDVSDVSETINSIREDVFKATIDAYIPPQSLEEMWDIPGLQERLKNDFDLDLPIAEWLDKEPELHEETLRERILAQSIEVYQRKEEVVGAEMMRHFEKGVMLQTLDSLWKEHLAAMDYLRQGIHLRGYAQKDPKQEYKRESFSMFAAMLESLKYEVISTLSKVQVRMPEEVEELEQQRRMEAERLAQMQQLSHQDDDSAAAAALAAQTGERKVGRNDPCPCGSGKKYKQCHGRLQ
Sialic acid-binding Ig-like lectin 9 (Homo sapiens), sequence (Q9Y336 whole entry): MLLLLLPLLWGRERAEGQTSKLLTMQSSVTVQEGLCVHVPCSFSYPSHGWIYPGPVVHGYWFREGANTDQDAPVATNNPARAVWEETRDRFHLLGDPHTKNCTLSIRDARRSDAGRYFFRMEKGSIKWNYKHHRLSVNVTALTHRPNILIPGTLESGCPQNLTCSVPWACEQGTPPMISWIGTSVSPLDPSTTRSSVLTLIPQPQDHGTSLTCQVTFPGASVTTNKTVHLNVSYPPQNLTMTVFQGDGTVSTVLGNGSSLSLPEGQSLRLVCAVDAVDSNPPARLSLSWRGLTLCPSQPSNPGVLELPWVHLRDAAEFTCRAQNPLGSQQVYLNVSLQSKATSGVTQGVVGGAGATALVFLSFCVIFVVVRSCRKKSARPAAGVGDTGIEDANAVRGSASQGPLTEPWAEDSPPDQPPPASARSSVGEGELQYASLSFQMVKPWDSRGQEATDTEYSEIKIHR

With `COCCN1CCC2(CCCN(C(=O)c3cnoc3C)C2)C1=O` (stereo not drawn), the Percent Effect in [1] was 0.295%; in [2], 8.22%; in test [3], 3.34%; in test [4] it was 5.08%; in the test on Trypanosoma cruzi it was -6.55%; in [5], -3.19%. Besides, the Percent Effect is 12.2% in [6]; 0.796% in the test listed under Homo sapiens; 4.17% in [7]; 3.7% in test [8]; -5.73% in test [9].

As for `CS(=O)(=O)c1ccc(OCCNCc2cccc(F)c2)cc1`, the Percent Effect in test [1] is -6.14%; in test [2], 0%; in test [3], 1.51%; in test [4], 6.7%; in the test with Trypanosoma cruzi it was 3.57%; in [5], -0.798%. Besides, the Percent Effect in test [6] is 4.02%; in the test listed under Homo sapiens, 3.81%; in test [7] it was 8.33%; in [8], 13.6%; in test [9] it was 3.19%.

In the case of `CC(CNCc1ccncc1)Oc1ccccn1` (stereo not drawn), the Percent Effect in test [1] is -0.77%; in test [2] it was 9.33%; in [3] it was -1.66%; in test [4] it was 5.01%; in the test with Trypanosoma cruzi, 0%; in [5] it was -15.3%. The Percent Effect was 13.9% in test [6]; 2.27% in the test filed under Homo sapiens; 4.23% in test [7]; 7.69% in test [8]; -10.8% in test [9].

Consider `CN(Cc1nnc(C2CC2)n1C)C(=O)c1ccnc(OC2CCC2)c1`, for which the Percent Effect in test [1] is -5.02%; in test [2], 2.7%; in test [3], 2.08%; in test [4], 2.83%; in the test on Trypanosoma cruzi, 3.09%; in [5], 1.43%. Also, the Percent Effect was 6.21% in test [6]; -9.69% in the test filed under Homo sapiens; 0.529% in [7]; -2.44% in test [8]; -2.68% in test [9].

Turning to `CO[C@H]1CN(C(=O)c2ccccn2)[C@@H]2CCCO[C@H]12`, the Percent Effect in test [1] was -0.127%; in test [2] it was -2.7%; in [3] it was 2.92%; in [4], 0.754%; in the test on Trypanosoma cruzi it was -2.25%; in [5], 1.59%. The Percent Effect in test [6] stood at 17.5%; in the test filed under Homo sapiens, 0.992%; in test [7], 0%; in [8], 5.13%; in test [9], 3.83%.

On to `Cc1cc(C(=O)N2CCC(c3nccn3Cc3ccncc3)CC2)no1`, for which the Percent Effect in test [1] is -4.98%; in [2], 8.22%; in test [3] it was 5.77%; in test [4] it was -7.08%; in the test with Trypanosoma cruzi it was -0.979%; in test [5] it was 5.46%. Besides, the Percent Effect in [6] is 12.6%; in the test filed under Homo sapiens it was 7.62%; in test [7] it was 8.6%; in test [8], 15%; in [9], -1.03%.

`Cc1ccc(C(=O)N(C)Cc2cscn2)c(=O)[nH]1`: the Percent Effect was -6.94% in test [1]; 15.8% in test [2]; -3.33% in test [3]; 3.04% in [4]; 2.24% in the test on Trypanosoma cruzi; 1.18% in [5]. Also, the Percent Effect in test [6] was 4.31%; in the test filed under Homo sapiens, 1.38%; in [7] it was 4.25%; in test [8], 2.6%; in [9], -6.33%.

For `O=C(c1ccc(F)c(F)c1)N1CCCC(Nc2ccc(F)cc2)C1` (stereo not drawn), the Percent Effect is -2.99% in [1]; -2.7% in [2]; -4.26% in test [3]; 1.48% in [4]; 6.56% with Trypanosoma cruzi; -2.86% in test [5]. The Percent Effect was 2.59% in test [6]; 19.7% in the test listed under Homo sapiens; 6.88% in test [7]; 7.32% in [8]; -2.35% in test [9].
